For 10 compounds, Potency, outcome and max activation results are on record in PubChem BioAssay (Tox21).

Values without a mark were called inactive. Results filed as inconclusive are left out. The source made the active and inactive calls. Unless noted, the call rests on the fitted dose curve; in most records, active means well fitted curve in the direction sought with a large enough effect in the repeat runs; inconclusive means weak or mixed curves; inactive means no such curve, though single readings can be large; an effect the other way counts as inactive or inconclusive.

For test [1], the target named is Thyrotropin-releasing hormone receptor (Homo sapiens) (UniProt P34981). As to the kind of experiment: qHTS assay to identify small molecule agonists of the thyrotropin-releasing hormone receptor (TRHR) signaling pathway (AID 1346891; calls by dose curve;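 further: HEK293 cells expressing TRHR with calcium dye readout; series mostly up to about 58 µM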). Summed up:
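Overnight-plated (18 h, 37 °C, 5% CO2) TRHR-Hek293 cells; 2 h calcium dye at 37 °C; compound in DMSO; 3-min kinetic fluorescence read.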
Background: In qHTS, concentration-response curves come from the screen itself.

The nature of test [2]: Human pregnane X receptor (PXR) small molecule agonists, qHTS cell viability counter screen (AID 1346977). Further: nearly all actives have a fitted effect of over 50% in size. Further: potency means the concentration at half of the fitted maximal effect. Summed up: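 After a 5hr pre-incubation, PXR-Luc HepG2 cells received compounds plus positive control in DMSO and were kept 24hr at 37C. Cell viability was quantified by fluorescence from CellTiter-Fluor added for the final hour.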
A short description of test [3]: Caspase-3/7 induction in CHO-K1 cells by small molecules, qHTS cell viability counter screen (AID 1346979). Further: nearly all actives have a fitted effect of over 35% in size. Further: potency means the concentration at half of the fitted maximal effect. Summed up: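 Multiplexed with Caspase-Glo 3/7 in CHO-K1 cells, this counter screen added CellTiter-Fluor after 16hr of compound exposure and recorded fluorescence 1hr later.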
Test [4] can be described thus: Caspase-3/7 induction in CHO-K1 cells by small molecules, qHTS assay (AID 1346980). Further: nearly all actives have a fitted effect of over 15% in size. A digest of the protocol:
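Wild-type cells were seeded at 1,500 per well and settled 5 hr at 37 C, 5% CO2, then exposed to DMSO-dissolved compounds for 17 hr. Caspase-Glo 3/7 reagent was added, and luminescence was read after 30min at room temperature.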

Test [5] is described as follows: Caspase-3/7 induction in HepG2 cells by small molecules, qHTS cell viability counter screen (AID 1346981). Further: series mostly up to about 92 µM; nearly all actives have a fitted effect of over 30% in size. Summed up: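 Wild-type HepG2 cells, 2,000/well, settled 5 hr at 37 C, 5% CO2 before compound addition. Viability read by CellTiter-Fluor fluorescence, reagent added after 16 hr compound exposure, then 1 hr at 37C, in the same wells as the caspase read.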
Test [6] addresses Nuclear receptor subfamily 1 group I member 2 (Homo sapiens) (UniProt O75469). As to the kind of experiment: Human pregnane X receptor (PXR) small molecule agonists, qHTS assay (AID 1346982). Further: nearly all actives have a fitted effect of over 35% in size. Further: potency means the concentration at half of the fitted maximal effect. A digest of the protocol:
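PXR-Luc HepG2 reporter cells (CYP3A4-driven luciferase) in 5% charcoal-stripped FBS medium, plated 5 h before compound addition, then treated 24 h at 37C. Luciferase read by ONE-Glo luminescence after 30 min at room temperature.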

Test [7] concerns the target Cytochrome P450 2C19 (Homo sapiens) (UniProt P33261). The experiment in a line: Cytochrome P450 Family 2 Subfamily C Member 19 (CYP2C19) small molecule antagonists: luciferase reporter qHTS assay (AID 1671197). Further: nearly all actives have a fitted effect of over 65% in size. Further: potency means the concentration at half of the fitted maximal effect. Summed up:
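P450-Glo CYP2C19 system: enzyme-substrate mix with compound 10 min at room temperature, then NADPH regeneration solution, 1 h at 37C. Proluciferin-to-luciferin conversion detected by luminescence after 20 min with detection reagent; ketoconazole as positive control.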
(A reporter such as luciferase makes a cellular process visible.)

The target in test [8] is Cytochrome P450 2C9 (Homo sapiens) (UniProt P11712). As to the kind of experiment: Cytochrome P450 Family 2 Subfamily C Member 9 (CYP2C9) small molecule antagonists: luciferase reporter qHTS assay (AID 1671198). Further: nearly all actives have a fitted effect of over 50% in size. Further: potency means the concentration at half of the fitted maximal effect. Summed up: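 CYP2C9 activity was measured with a P450-Glo proluciferin substrate. Enzyme–substrate mix was held with compound for 10 min at room temperature, then NADPH regeneration solution was added for 1 h at 37C. Luciferin product was read as luminescence.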
Sequence of Cytochrome P450 2C9 (Homo sapiens) (P11712 whole entry, looked up): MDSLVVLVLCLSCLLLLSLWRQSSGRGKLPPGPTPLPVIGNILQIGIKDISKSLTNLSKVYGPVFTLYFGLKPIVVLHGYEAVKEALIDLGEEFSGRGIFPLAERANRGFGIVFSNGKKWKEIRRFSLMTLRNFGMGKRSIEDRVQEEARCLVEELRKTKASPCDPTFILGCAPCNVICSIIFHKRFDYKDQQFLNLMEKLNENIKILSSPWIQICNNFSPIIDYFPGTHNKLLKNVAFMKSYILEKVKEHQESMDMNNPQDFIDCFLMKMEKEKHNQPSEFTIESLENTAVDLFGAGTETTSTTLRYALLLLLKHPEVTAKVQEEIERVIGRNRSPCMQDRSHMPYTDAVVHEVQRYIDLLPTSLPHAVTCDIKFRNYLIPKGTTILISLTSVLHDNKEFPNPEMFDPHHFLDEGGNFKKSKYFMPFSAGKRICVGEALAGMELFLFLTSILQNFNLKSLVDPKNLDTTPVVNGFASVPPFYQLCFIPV

The target of test [9] is Cytochrome P450 1A2 (Homo sapiens) (UniProt P05177). The experiment in a line: Cytochrome P450 Family 1 Subfamily A Member 2 (CYP1A2) small molecule antagonists: luciferase reporter qHTS assay (AID 1671199). Further: nearly all actives have a fitted effect of over 50% in size. Further: potency means the concentration at half of the fitted maximal effect. A digest of the protocol:
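P450-Glo CYP1A2 enzyme–proluciferin substrate mix with compound 10 min at room temperature, then NADPH regeneration 1 h at room temperature. Luciferin detection reagent added, luminescence read after 20 min; furafylline positive control.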

The target of test [10] is Voltage-gated inwardly rectifying potassium channel KCNH2 (Homo sapiens) (UniProt Q12809). As to the kind of experiment: Human Ether-a-go-go-Related Gene (hERG) channel small molecule antagonists: fluorescence cell-based qHTS assay (AID 1671200). Further: nearly all actives have a fitted effect of over 50% in size. Further: potency means the concentration at half of the fitted maximal effect. Summed up:
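Cell line hERG-U2OS; dye FluxOR II, 1 h RT dark; Tl+ stimulus; ex 480/em 540 nm, read each second for 2 min.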

The target of test [11] is Cytochrome P450 3A4 (Homo sapiens) (UniProt P08684). The experiment in a line: Cytochrome P450 Family 3 Subfamily A Member 4 (CYP3A4) small molecule antagonists: luciferase reporter qHTS assay (AID 1671201). A digest of the protocol: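 Room-temperature assay throughout: 10 min compound–enzyme/substrate preincubation, 1 h reaction after NADPH regeneration solution, 20 min detection. Luciferin formed from proluciferin substrate is quantified by luminescence.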
Sequence of Cytochrome P450 3A4 (Homo sapiens) (P08684 whole entry, looked up): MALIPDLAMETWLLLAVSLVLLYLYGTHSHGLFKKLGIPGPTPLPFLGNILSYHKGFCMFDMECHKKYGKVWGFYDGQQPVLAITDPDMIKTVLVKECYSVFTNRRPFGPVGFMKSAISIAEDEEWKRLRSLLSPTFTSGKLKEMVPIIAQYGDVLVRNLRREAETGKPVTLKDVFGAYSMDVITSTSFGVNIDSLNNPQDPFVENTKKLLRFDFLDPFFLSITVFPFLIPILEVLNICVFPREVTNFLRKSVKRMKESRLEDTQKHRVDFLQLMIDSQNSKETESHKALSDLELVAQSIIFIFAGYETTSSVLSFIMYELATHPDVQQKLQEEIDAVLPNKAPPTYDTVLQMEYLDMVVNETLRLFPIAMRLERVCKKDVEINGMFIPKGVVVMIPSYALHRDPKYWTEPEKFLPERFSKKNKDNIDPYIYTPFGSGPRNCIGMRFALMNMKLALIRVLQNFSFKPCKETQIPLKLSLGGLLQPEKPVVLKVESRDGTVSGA

Test [12] concerns the target Nuclear receptor subfamily 1 group I member 2 (Rattus norvegicus) (UniProt Q9R1A7). The experiment in a line: Rat pregnane X receptor (rPXR) activation by small molecules, qHTS assay (AID 1346983). Further: nearly all actives have a fitted effect of over 20% in size. The settings on record: rPXR luciferase reporter cells, One-Glo luminescence, 24 h; max activation: stronger effect = higher value. A digest of the protocol: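 Cell-based rPXR luciferase reporter assay, 2,000 cells per well, rested 5hr at 37 C before compound addition in DMSO, then 24 hr at 37 C. One-Glo reagent was added and luminescence read after 30 min at room temperature.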

The target of test [13] is Cytochrome P450 2D6 (Homo sapiens) (UniProt P10635). The experiment in a line: Cytochrome P450 Family 2 Subfamily D Member 6 (CYP2D6) small molecule antagonists: luciferase reporter qHTS assay (AID 1671196). Further: nearly all actives have a fitted effect of over 50% in size. Further: potency means the concentration at half of the fitted maximal effect. Summed up: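 Cell-free P450-Glo system: CYP2D6 with proluciferin substrate was pre-incubated with compound for 10 min, then reacted with NADPH regeneration for 1 h at room temperature. Luciferin product was detected after 20 min, and data were reported as relative luminescence units.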
Sequence of Cytochrome P450 2D6 (Homo sapiens) (P10635 whole entry, looked up): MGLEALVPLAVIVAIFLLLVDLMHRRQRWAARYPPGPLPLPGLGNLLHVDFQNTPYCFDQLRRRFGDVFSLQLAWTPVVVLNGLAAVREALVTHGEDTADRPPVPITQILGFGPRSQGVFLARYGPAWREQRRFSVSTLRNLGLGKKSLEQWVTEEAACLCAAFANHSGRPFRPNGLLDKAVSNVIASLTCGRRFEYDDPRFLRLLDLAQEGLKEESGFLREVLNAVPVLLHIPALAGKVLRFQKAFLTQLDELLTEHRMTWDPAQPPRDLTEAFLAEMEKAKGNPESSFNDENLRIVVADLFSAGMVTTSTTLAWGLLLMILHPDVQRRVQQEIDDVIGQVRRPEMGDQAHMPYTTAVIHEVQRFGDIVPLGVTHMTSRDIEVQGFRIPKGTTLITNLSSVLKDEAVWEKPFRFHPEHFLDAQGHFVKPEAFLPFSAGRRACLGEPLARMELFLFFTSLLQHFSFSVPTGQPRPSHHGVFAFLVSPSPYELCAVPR

Test [14] is described as follows: Caspase-3/7 induction in HepG2 cells by small molecules, qHTS assay (AID 1346978). Further: nearly all actives have a fitted effect of over 15% in size. A digest of the protocol: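 Wild-type HepG2 cells (2,000/well) were settled 5 h at 37 C, 5% CO2, then exposed to compounds in DMSO for 17 h. Caspase-3/7 activity was read by luminescence 30 min after adding Caspase-Glo 3/7 reagent at room temperature.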
Test [15] deals with Nuclear receptor subfamily 1 group I member 2 (Homo sapiens) (UniProt O75469). As to the kind of experiment: CYP3A4 induction through human pregnane X receptor (PXR) by small molecules, qHTS assay (AID 1346984). Further: nearly all actives have a fitted effect of over 40% in size. Further: potency means the concentration at half of the fitted maximal effect. Summed up:
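DPX-2 HepG2 cells carrying a PXR response element and CYP3A4-promoter luciferase construct, treated with compounds 24 hr at 37C. Then P450-Glo CYP3A4 Luciferin-IPA substrate (3uM final) for 3 hr at 37C, One-Glo added, luminescence read.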

The target is the same in test [16]. As to the kind of experiment: Human pregnane X receptor (PXR) activation by small molecules, qHTS assay (AID 1346985). Further: nearly all actives have a fitted effect of over 40% in size. Further: potency means the concentration at half of the fitted maximal effect. Summed up:
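DPX-2 cells (HepG2 co-transfected with a PXR response element and a CYP3A4-promoter luciferase construct) were seeded at 2,000 per well, rested 5 hr at 37C, then exposed to DMSO-dissolved compounds for 24 hr. Activation was read as luciferase luminescence.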
On the % scale 0 is the no-effect control and ±100 the full control effect.

Sequence of Thyrotropin-releasing hormone receptor (Homo sapiens) (P34981 whole entry, looked up): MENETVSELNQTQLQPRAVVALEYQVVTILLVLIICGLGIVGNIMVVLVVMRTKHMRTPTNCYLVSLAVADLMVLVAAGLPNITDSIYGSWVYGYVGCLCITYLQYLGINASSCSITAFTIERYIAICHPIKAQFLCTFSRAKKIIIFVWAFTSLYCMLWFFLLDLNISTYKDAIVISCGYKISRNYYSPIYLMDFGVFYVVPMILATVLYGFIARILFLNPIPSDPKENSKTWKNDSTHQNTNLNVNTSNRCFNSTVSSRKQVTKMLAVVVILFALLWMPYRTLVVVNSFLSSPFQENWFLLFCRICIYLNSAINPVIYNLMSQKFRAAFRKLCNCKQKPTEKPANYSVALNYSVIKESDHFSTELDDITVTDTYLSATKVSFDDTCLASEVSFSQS
Sequence of Cytochrome P450 1A2 (Homo sapiens) (P05177 whole entry, looked up): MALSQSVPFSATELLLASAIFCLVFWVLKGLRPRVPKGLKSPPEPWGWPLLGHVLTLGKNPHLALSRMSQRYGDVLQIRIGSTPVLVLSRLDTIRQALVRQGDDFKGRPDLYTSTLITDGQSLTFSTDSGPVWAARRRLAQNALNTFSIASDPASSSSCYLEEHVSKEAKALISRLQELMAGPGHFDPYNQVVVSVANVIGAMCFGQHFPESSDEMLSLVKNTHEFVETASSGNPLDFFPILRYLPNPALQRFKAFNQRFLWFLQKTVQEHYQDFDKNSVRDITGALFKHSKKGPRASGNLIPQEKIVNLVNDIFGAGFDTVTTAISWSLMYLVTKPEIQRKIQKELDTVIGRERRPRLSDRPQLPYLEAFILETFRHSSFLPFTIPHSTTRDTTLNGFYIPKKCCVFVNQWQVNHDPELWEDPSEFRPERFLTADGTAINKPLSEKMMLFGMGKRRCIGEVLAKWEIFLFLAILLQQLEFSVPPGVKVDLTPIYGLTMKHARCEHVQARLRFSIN
Sequence of Nuclear receptor subfamily 1 group I member 2 (Rattus norvegicus) (Q9R1A7 whole entry, looked up): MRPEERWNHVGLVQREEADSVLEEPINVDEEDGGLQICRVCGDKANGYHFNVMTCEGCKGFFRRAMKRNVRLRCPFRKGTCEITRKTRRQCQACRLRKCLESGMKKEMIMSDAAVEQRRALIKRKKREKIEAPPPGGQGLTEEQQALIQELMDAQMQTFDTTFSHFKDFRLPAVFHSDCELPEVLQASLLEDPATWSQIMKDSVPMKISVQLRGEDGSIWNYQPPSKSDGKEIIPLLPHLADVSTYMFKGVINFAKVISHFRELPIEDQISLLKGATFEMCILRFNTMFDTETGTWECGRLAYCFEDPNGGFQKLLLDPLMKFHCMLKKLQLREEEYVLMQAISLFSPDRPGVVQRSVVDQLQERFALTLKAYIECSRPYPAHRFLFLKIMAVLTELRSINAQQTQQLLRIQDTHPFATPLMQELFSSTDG
Sequence of Cytochrome P450 2C19 (Homo sapiens) (P33261 whole entry, looked up): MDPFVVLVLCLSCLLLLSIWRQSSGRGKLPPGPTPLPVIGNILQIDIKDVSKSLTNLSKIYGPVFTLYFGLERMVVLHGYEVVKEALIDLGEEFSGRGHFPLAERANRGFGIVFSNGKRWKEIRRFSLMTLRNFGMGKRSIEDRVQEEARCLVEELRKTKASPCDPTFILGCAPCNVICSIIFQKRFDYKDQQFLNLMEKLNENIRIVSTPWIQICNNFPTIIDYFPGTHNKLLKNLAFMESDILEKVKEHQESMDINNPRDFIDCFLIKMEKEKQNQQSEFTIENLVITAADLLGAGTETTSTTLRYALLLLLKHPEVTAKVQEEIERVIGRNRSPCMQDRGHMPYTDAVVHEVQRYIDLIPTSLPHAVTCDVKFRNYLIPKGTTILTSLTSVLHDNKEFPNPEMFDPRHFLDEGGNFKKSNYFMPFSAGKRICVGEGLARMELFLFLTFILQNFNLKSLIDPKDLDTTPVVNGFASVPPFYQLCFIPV
Sequence of Nuclear receptor subfamily 1 group I member 2 (Homo sapiens) (O75469 whole entry, looked up): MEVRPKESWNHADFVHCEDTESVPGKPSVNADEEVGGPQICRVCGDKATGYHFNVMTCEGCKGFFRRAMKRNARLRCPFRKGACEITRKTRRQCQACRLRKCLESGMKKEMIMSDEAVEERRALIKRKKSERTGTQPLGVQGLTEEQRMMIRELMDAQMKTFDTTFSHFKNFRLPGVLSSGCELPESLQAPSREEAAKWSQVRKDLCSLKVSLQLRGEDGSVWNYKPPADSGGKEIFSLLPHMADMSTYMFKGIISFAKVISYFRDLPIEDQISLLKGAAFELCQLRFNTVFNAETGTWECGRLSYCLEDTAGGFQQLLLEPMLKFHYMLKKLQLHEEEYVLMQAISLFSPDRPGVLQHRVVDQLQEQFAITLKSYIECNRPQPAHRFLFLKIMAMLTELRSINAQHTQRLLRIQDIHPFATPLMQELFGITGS
Sequence of Voltage-gated inwardly rectifying potassium channel KCNH2 (Homo sapiens) (Q12809 whole entry, looked up): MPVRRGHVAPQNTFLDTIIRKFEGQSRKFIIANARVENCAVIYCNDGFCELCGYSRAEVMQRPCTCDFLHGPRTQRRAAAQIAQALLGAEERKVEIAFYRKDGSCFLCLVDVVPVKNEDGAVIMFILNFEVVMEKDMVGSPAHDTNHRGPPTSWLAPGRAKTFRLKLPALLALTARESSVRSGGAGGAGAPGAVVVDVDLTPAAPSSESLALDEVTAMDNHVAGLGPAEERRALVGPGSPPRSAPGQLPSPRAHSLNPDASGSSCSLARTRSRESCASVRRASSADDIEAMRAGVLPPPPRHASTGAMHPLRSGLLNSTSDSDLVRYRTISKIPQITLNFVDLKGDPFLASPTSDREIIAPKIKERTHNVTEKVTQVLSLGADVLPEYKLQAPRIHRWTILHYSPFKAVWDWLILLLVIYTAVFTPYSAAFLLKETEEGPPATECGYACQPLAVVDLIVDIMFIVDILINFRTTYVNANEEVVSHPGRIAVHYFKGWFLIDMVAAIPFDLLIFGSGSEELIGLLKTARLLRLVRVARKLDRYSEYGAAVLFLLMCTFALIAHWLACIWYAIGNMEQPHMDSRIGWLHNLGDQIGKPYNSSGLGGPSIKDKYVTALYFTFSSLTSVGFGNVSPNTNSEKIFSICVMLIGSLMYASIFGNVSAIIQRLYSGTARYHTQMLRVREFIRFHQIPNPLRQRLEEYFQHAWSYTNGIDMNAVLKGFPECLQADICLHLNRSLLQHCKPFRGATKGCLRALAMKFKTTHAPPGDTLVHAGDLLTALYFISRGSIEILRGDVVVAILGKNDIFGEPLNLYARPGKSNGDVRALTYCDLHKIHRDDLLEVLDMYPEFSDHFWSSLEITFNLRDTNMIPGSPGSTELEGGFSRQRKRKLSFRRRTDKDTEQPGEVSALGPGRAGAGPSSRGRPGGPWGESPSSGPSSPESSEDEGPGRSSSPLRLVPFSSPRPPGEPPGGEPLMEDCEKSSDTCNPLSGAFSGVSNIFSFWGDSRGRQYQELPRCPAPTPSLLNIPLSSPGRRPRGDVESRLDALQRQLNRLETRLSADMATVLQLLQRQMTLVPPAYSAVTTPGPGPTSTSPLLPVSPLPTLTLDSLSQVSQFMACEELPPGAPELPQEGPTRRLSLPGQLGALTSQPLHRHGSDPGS

In the case of `COC(OC)(C(=O)c1ccccc1)c1ccccc1`, the Potency entry in test [1], in test [2], in [3], in test [5], in test [9] and in [10] was “inactive” in each case. The Potency result in [11] is “inactive”. For the same compound, the result in [4] was inactive. In addition, the Potency in test [6] is 24.3 µM (active); in test [7], 10 µM (active); in [8] it was 20 µM (active).
With `COc1cc2ncnc(Nc3ccc(F)c(Cl)c3)c2cc1OCCCN1CCOCC1`, the Potency result in [1], in test [6], in test [8], in test [9] and in [10] was “inactive” throughout. Besides, the Potency is 23.7 µM (active) in test [2], 29.8 µM (active) in test [3], 13.8 µM (active) in test [13] and 38.9 µM (active) in test [7]. Moreover, in test [12], the max activation was -4.52%.
Take `COCCOC`: the Potency result in test [1], in [14] and in test [10] was “inactive” throughout. The Potency in [3] was 14.6 µM (active). In test [4], the call was inactive.
On to `Cc1nc2ccccn2c(=O)c1CCN1CCC(C(=O)c2ccc(F)cc2)CC1`, for which the Potency result in [1], in test [14], in [3], in test [5], in test [6] and in [7] was “inactive” in each case. Also, the Potency result in test [8] and in [9] was “inactive” in each case. For the same compound, the result in [4] was inactive. For the same compound, the Potency in test [13] was 4.36 µM (active); in test [10] it was 9.52 µM (active).
Consider `CC1CC(=O)NN=C1c1ccc(NCC(C)(C)NCC(O)COc2cc(Cl)ccc2C#N)cc1` (centres undefined), for which the Potency result in test [1], in [14], in test [3] and in [9] was “inactive” in each case. In addition, the compound was called inactive in [4]. Also, the Potency was 26.6 µM (active) in test [6], 5.49 µM (active) in test [13], 13.8 µM (active) in test [7] and 12.3 µM (active) in test [8].
Consider `CNC(=S)NC`, for which the Potency entry in test [1], in test [2], in test [5], in test [6], in test [7] and in [8] was “inactive” in each case. Further, the Potency result in test [10] was “inactive”. Also, the result in [4] was inactive. Further, the Potency in test [9] was 31.7 µM (active).
Take `O=[N+]([O-])c1cccc(S(=O)(=O)NCCNS(=O)(=O)c2cccc([N+](=O)[O-])c2)c1`: the Potency entry in test [1], in test [2], in [3], in test [5] and in [9] was “inactive” in each case. Further, the Potency in test [6] is 13.3 µM (active); in test [15] it was 7.94 µM (active); in test [16], 14.1 µM (active); in test [8] it was 8.71 µM (active).
Take `O=C(CCCN1CCC(O)(c2ccc(Br)cc2)CC1)c1ccc(F)cc1`: the Potency entry in [1], in test [2], in test [3], in test [5], in test [7] and in test [8] was “inactive” throughout. The Potency result in test [9] and in [11] was “inactive” throughout. In addition, the result in test [4] was inactive. Further, the max activation in test [12] was -1.43%. Moreover, the Potency in test [15] is 11.2 µM (active); in test [16], 11.2 µM (active); in [13], 2.45 µM (active); in [10] it was 0.239 µM (active).
For `CN(C)C(=O)Nc1ccc(Oc2ccc(Cl)cc2)cc1`, the Potency entry in test [1], in test [2] and in test [10] was “inactive” in each case. Besides, the Potency is 54.5 µM (active) in test [3]; 10.9 µM (active) in test [6]; 17.8 µM (active) in test [7]; 35.6 µM (active) in [8]; 12.6 µM (active) in [9]. Further, in test [4], the call was inactive.
In the case of `C[C@]12CCC(=O)C=C1C=C[C@@H]1[C@@H]2CC[C@@]2(C)[C@H]1CC[C@@]21CCC(=O)O1`, the Potency result in test [1], in test [2], in test [6], in test [15], in test [16] and in [13] was “inactive” throughout. The Potency result in [9], in test [10] and in test [11] was “inactive” each time. In [4], the result was inactive. For the same compound, in [12], the max activation was 4.49%. Also, the Potency in test [7] was 1.1 µM (active).
